Screens: PubChem, several laboratories
FadD28 binding: inhibitors of FadD28 bisubstrate probe binding, primary screen, biochemical, fluorescence polarization, single point. inhibition, % at 12.5 µM. 360,000 tested, 0.22% active. AID 588549, 2011. Mycobacterium tuberculosis FadD28 fatty-acid-AMP ligase; in the data active = inhibition above about 8.5%, passing the limit was not always enough
Mtb FBA inh: Mtb FBA enzyme inhibitors, primary screen, biochemical, fluorescence, strain H37Rv. Fructose-bisphosphate aldolase (Mycobacterium tuberculosis (strain ATCC 25618 / H37Rv)), …. purified M. tuberculosis FBA, fluorescence read-out. inhibition, % at 1 µM. 360,000 tested, 2.3% active. AID 588726, 2011; in the data active = inhibition above about 27%;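 also: 0% = vehicle and 100% = reference inhibitor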
Target sequence (P9WQA3 whole entry, looked up): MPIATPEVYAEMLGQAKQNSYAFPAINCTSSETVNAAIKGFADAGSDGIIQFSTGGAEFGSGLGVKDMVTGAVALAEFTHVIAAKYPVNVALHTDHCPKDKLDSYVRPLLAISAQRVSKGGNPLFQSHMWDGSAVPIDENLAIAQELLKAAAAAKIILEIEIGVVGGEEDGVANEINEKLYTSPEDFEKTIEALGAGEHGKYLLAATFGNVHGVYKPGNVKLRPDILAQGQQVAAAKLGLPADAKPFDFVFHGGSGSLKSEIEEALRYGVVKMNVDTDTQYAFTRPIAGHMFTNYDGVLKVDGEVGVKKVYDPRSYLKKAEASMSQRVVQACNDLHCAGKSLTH
GDH-TPI counter: GDH-TPI coupling enzyme inhibitors, primary screen, artefact control for M. tuberculosis FBA inhibitor project, biochemical, absorbance, full deck; GDH-TPI coupled enzyme counterscreen, NADH absorbance; AID 588335, 2011; 360,000 tested, 1.2% active; inhibition, % at 4.8 µM; in the data active = inhibition above about 30%;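 also: 0% = DMSO wells and 100% = wells lacking the enzyme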
Mtb BioA inh: M. tuberculosis BioA enzyme inhibitors, primary screen, biochemical, plate reader, single point, HTS; 7,8-diaminopelargonic acid synthase BioA (Mycobacterium tuberculosis); purified M. tuberculosis BioA enzyme; inhibition, % at 9.99 µM; 360,000 tested, 0.096% active; in the data active = inhibition above about 40%
3CLpro inhibitor: SARS-CoV 3CLpro protease inhibitors, primary screen, biochemical, quenched FRET. Replicase polyprotein 1ab (Severe acute respiratory syndrome coronavirus), P0C6X7. recombinant SARS-CoV 3CLpro, quenched FRET peptide cleavage. inhibition, % at 6 µM. 290,000 tested, 0.14% active. AID 1706, 2009; in the data active = inhibition above about 12%
Active calls of the source: *; x = not tested or not shown; + = active, no number. Hits are enriched below; roughly 3.1% of the tested compounds scored in any of these assays.

SMILES | FadD28 binding | Mtb FBA inh | GDH-TPI counter | Mtb BioA inh | 3CLpro inhibitor
Cn1c(=NN=Cc2ccccc2OCCO)sc2ccccc21 | -3 | 3 | 32* | -1 | x
C[C@@H]1CN([C@@H](C)CO)S(=O)(=O)c2ccc(Br)cc2O[C@@H]1CN(C)C | x | x | x | 0 | x
O=c1c(-c2cnn(-c3ccccc3)c2)coc2cc(O)ccc12 | -3 | 7 | 5 | 1 | 6
Cc1ccc(-c2cn3cccnc3n2)cc1NC(=O)c1c(-c2ccccc2Cl)noc1C | -8 | + | 16 | 2 | 0
Cc1cc(N2CCN(C(=O)c3cccs3)CC2)c(F)cc1[N+](=O)[O-] | -3 | -4 | 38* | 4 | -8
N#Cc1nc(-c2ccc(F)cc2)oc1N1CCN(C(=O)c2ccco2)CC1 | 0 | 9 | 17 | -5 | -3
Clc1nc2sccn2c1/C=N/n1cnc2ccccc21 | -3 | 0 | 47* | 0 | -4
CCC1(CC)Cc2ccccc2-c2nc(NCCO)[nH]c(=O)c21 | -4 | 168* | 20 | 8 | 8
C[C@@H]1CN([C@H](C)CO)C(=O)c2cc(C#Cc3cccc(F)c3)cnc2O[C@H]1CN(C)C(=O)C1CCC1 | x | x | x | -1 | x
c1ccc2sc(-c3ccc4c(c3)OCO4)nc2c1 | -3 | 130* | 18 | -1 | 0
Oc1ccccc1C=NNC(=S)NN=Cc1ccccc1O | 0 | -2 | 45* | 0 | x
Cc1ccc(C2Nc3ccc4ccccc4c3C3=C2C(=O)CC(C)(C)C3)o1 (stereo not given) | 1 | 15 | 11 | x | 1
Cn1c(=O)c2cc(NC(=S)NCc3ccccc3F)ccc2n1Cc1cccc(C(F)(F)F)c1 | -2 | 21 | 6 | 0 | x
C[C@@H]1CCCCO[C@H](CN(C)S(=O)(=O)c2ccc(F)cc2)[C@@H](C)CN([C@@H](C)CO)C(=O)c2cc(NS(=O)(=O)c3ccccc3)ccc2O1 | x | x | x | -2 | x
O=C(NN1C(=O)/C(=C/C=C/c2ccccc2)SC1=S)c1ccncc1 | -2 | -13 | 6 | x | 1
CCCCNC(=O)CCC(=O)Nc1ccc2nc(N3CCN(C)CC3)cc(C)c2c1 | 1 | 23 | 3 | 1 | -2
CCN(CC)CCCNc1nc(SC)nc2sc3c(c12)CCN(C)C3 | x | x | x | x | -1
O=C(N[C@@H]1C=C[C@H](CC(=O)N2CCCCC2)O[C@H]1CO)c1ccc2c(c1)OCO2 | x | x | x | 0 | x
Cc1cc(C)n2cc(CSc3nnc(SCc4cn5c(C)cc(C)nc5n4)s3)nc2n1 | x | x | x | x | 1
CCN(CC)CCNc1ncnc2c1sc1nc(N3CCOCC3)c3c(c12)CCCC3 | 0 | 1 | 35* | x | -8
O=C(NC1CC1)c1ccc2c(c1)N(Cc1ccccc1)CCS2 | 1 | 161* | 4 | 1 | -4
CC(=O)N1CC[C@@H]2[C@H]1c1cc(-c3ccc(C#N)cc3)ccc1N(C)[C@H]2CO | x | x | x | 0 | x
Cc1cc(OCc2cc(C(=O)NC3CCC3)no2)cc(C)c1Cl | 1 | 46* | 3 | 0 | 5
CCOc1cccc(-c2c(C(=O)N/N=C/c3sccc3C)nnn2-c2nonc2N)c1 | -21 | -1 | 32* | -1 | 0
CC(=O)c1ccc(-c2ccc(C(=O)NCC3CCCO3)o2)cc1 (stereo not given) | -3 | + | 17 | 25 | x
SMILES | FadD28 binding | Mtb FBA inh | GDH-TPI counter | Mtb BioA inh | 3CLpro inhibitor
C(=N\Nc1nc2ccccc2s1)/c1ccco1 | 0 | -1 | 42* | -1 | 2
Cn1c2ccccc2c(=O)c2cc(C#Cc3ccccn3)ccc21 | -4 | 186* | 26 | 0 | -3
COc1ccc2nc(Nc3ccc4c(c3)OCO4)sc2c1 | 1 | 5 | 9 | -3 | 3
O=C(O)c1ccc(N/N=C/C=C/c2ccccc2[N+](=O)[O-])cc1 | 2 | -7 | 39* | x | 6
CCCN1[C@@H]2Cn3c(ccc(-c4cccc(OC)c4)c3=O)[C@H]1[C@@H](C(=O)NCC)[C@@H]2CO | x | x | x | -1 | x
O=C(Nc1ccc2c(c1)OCO2)c1cnc2n(c1=O)CCS2 | 0 | 0 | 19 | -1 | -2
